# Screens as filed in PubChem.
# This is one part of a sample in which hits are shown more often than they occur.
# FH mod: Identification of activators of human fumarate hydratase by quantitative high-throughput screening; Fumarate hydratase, mitochondrial (Homo sapiens), P07954; FH coupled MDH/diaphorase resazurin fluorescence, 15 min; Potency, µM (series often up to 79.9 µM), usual class: inhibitors; 54,000 tested, 0.22% active; note: the screen sought activators but most active calls are inhibition curves; nearly all actives have a fitted effect of over 45% in size
# Target sequence (P07954 whole entry, looked up): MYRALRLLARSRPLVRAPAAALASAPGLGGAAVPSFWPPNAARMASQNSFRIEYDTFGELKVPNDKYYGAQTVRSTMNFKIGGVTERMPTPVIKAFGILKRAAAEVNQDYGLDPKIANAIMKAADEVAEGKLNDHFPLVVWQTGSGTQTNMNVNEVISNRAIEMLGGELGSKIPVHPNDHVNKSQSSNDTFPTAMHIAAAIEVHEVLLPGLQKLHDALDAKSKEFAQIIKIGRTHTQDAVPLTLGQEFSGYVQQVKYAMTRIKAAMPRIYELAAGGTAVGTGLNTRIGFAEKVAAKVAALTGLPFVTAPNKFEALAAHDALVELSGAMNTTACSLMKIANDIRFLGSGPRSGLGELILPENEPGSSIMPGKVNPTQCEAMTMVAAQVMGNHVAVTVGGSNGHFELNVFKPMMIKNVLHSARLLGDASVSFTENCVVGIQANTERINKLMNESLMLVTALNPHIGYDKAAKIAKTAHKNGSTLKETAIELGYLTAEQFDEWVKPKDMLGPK
# TSG101-PTAP inh: qHTS Validation Assay for Inhibitors of HIV-1 Budding by Blocking the Interaction of PTAP/TSG101: Sytravon Library Screen. Tumor susceptibility gene 101 protein (Homo sapiens), Q99816. Fluorescence polarization, FITC-PTAP peptide/Tsg101, 20 min. Potency, µM (top dose mostly 115 µM), most hits filed as inhibitors. 44,000 tested, under 10 active. AID 1347069, 2019
#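 Fluorescence polarization binding of Tsg101 binding domain (10 uM final) to FITC-labeled PTAP-motif peptide (50 nM final) in HEPES pH 7.5/NaCl/Tween 20/EDTA/TCEP buffer; 20 min at r.t. Actives by curve class, <25 µM, efficacy <60% inhibition.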
# B2AR arrestin ag: qHTS assay of beta-arrestin-biased ligands of beta2-adrenergic receptor: NCGC Sytravon Library Screen. HTLA Tango cells, beta-arrestin recruitment, luciferase luminescence, 18 h. Potency, µM (doses to about 46.1 µM), usual class: activators. 44,000 tested, under 10 active. Beta-2 adrenergic receptor (Homo sapiens), P07550
#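 Tango cell line, 1% FBS DMEM; cpd titration up to 46 microM; 18 hr, 37 degrees C, 5% CO2. Luciferin/ATP substrate mix added, 15 min RT, luminescence. %Activity, CRC fitting, curve-class categorization.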
# GALC G270D act: A Novel Cell-Based Assay to Identify Small Molecules for B -Galactocerebrosidase. AID 1159614, 2016. Potency, µM (titrated, usually from 57.5 µM), most hits filed as activators. 145M-Twi-hGALC-G270D cells, HMU-beta-Gal fluorescence, 48 h. 45,000 tested, 0.1% active; note: nearly all actives have a fitted effect of over 65% in size
#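 qHTS, 1536-well; 145M-Twi-hGALC-G270D cells (WT line also made) in DMEM/F12 + 10% FBS; compound incubation on live cells; HMU-β-gal 0.1 mM final, pH 5.2, NaTC; carbonate stop; fluorescence increase = enhanced residual activity.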
# GALK inh: qHTS Assay for Inhibitors of Human Galactokinase (GALK): NCGC Sytravon Library Screen; P51570; recombinant GALK, Kinase-Glo ATP luminescence, 1 h; 44,000 tested, under 10 active; AID 1347072, 2019; Potency, µM (top dose mostly 57.5 µM), hits mostly inhibitors
#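 Luminescent ATP-depletion readout (Kinase-Glo Plus, 10 min) after 1 h RT reaction of 5 nM GALK, 35 uM ATP, 100 uM galactose, pH 8.0 HEPES buffer. Decreased kinase activity scored as inhibition.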
# NTMT1 inhibitor: Primary qHTS for Inhibitors of N-terminal methyltransferase 1 (NTMT1): MTaseGlo Assay; N-terminal Xaa-Pro-Lys N-methyltransferase 1 (Homo sapiens), Q9BV86; NTMT1 MTase-Glo SAH luminescence, purified enzyme; Potency, µM (doses to about 114 µM), actives largely listed as inhibitors; 59,000 tested, 2.5% active; note: nearly all actives have a fitted effect of over 65% in size
# DYRK1A inh-1: Assay for Inhibitors of Dual-Specificity Tyrosine-(Y)-Phosphorylation Regulated Kinase 1A (Kinase-Glo assay); shares compounds with NTMT1 inhibitor; recombinant DYRK1A, Kinase-Glo ATP depletion luminescence; Potency, µM (series often up to 76.9 µM), usual class: inhibitors; 100 tested, 80% active
# CLK4 inh-1: Confirmation Assay for Inhibitors of CDC-like Kinase 4 (Kinase-Glo Assay): SAR round 2; recombinant Clk4, Kinase-Glo ATP luminescence, 4.5 h; Potency, µM (highest dose often 76.9 µM), hits mostly inhibitors; 90 tested, 90% active; AID 493204, 2011; shares compounds with NTMT1 inhibitor
# CLK4 inh-2: Kinase Inhibition Study on Inhibitors of CDC-like Kinase 4 (Reaction Biology data): SAR round 2; shares compounds with NTMT1 inhibitor; Reaction Biology kinase assay, 10 uM ATP; Potency, µM, most hits filed as inhibitors; 65 tested, 100% active; calls by dose curve
# DYRK1A inh-2: Kinase Inhibition Study on Inhibitors of Dyrk1a (Reaction Biology data). shares compounds with NTMT1 inhibitor. Reaction Biology kinase assay, 10 uM ATP. Potency, µM, actives largely listed as inhibitors. 65 tested, 90% active. AID 504424, 2011;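 active = compounds that showed inhibition of Dyrk1a and received a fitted potency; inactive = compounds that showed no inhibition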
# CLK2 inh: Kinase Inhibition Study on Inhibitors of CDC-like Kinase 2 (Reaction Biology data); Potency, µM, most hits filed as inhibitors; Reaction Biology kinase assay, 10 uM ATP; AID 504427, 2011; 65 tested, 90% active; shares compounds with NTMT1 inhibitor;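 active = compound that inhibits Clk2 kinase in the dose series, with an IC50 potency reported; inactive = no inhibition seen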
# CLK3 inh: Kinase Inhibition Study on Inhibitors of CDC-like Kinase 3 (Reaction Biology data). shares compounds with NTMT1 inhibitor. Potency, µM, most hits filed as inhibitors. AID 504428, 2011. recombinant CLK3 kinase assay, 10 uM ATP. 65 tested, 40% active;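 active = compounds that inhibited Clk3 enough in the ten-dose series to give a half-maximal potency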
# DYRK1B RBC: Kinase Inhibition Study on Inhibitors of Dyrk1b (Reaction Biology data). shares compounds with NTMT1 inhibitor. Recombinant Dyrk1b kinase assay, 10 uM ATP. Potency, µM, most hits filed as inhibitors. 65 tested, 80% active;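 active = compounds whose dose response shows an inhibitor phenotype against the kinase Dyrk1b; inactive = compounds showing no inhibitor phenotype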
# CLK1 inh: Kinase Inhibition Study on Inhibitors of CDC-like Kinase 1 (Reaction Biology data); shares compounds with NTMT1 inhibitor; recombinant Clk1 kinase assay, 10 uM ATP; Potency, µM, actives largely listed as inhibitors; 65 tested, 90% active; AID 504430, 2011;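 active = compounds that block the splicing kinase Clk1 enough to give a fitted half-inhibition concentration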
# NNMT counter: Counterscreen qHTS for Inhibitors of N-terminal methyltransferase 1 (NTMT1): NNMT MTaseGlo assay. shares compounds with NTMT1 inhibitor. NNMT MTase-Glo luminescence, SAH detection. Potency, µM (titrated, usually from 57.1 µM), most hits filed as inhibitors. 120 tested, 10% active. AID 1645878, 2021
# Target sequence (P40261 whole entry, looked up): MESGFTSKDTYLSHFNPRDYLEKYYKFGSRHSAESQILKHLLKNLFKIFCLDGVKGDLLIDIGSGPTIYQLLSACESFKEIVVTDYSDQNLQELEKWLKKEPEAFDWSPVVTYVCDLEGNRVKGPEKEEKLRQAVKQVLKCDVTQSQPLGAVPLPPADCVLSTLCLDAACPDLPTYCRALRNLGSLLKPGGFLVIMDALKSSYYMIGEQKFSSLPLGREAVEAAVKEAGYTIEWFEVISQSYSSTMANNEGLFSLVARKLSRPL
# Numbers stand for hits; – = inactive; ? = inconclusive; · = no result shown. Unless noted, calls come from the whole dose curve; as a rule, active = well fitted curve in the direction sought with a large enough effect; inconclusive = small, poorly fitted or top-dose-only effect, or another doubt; inactive = no such curve, though single readings can be large; an effect the other way counts as inactive or inconclusive.
SMILES,FH mod,TSG101-PTAP inh,B2AR arrestin ag,GALC G270D act,GALK inh,NTMT1 inhibitor,others
Cc1cn([C@H]2C[C@H](N[S+](=O)([O-])Cc3ccccc3)[C@@H](CO)O2)c(=O)[nH]c1=O,·,·,·,·,·,–,
COc1cccc(NS(=O)(=O)c2ccc(C)cc2)c1C(=O)Nc1nc(-c2ccccc2)cs1,·,·,·,·,·,–,
c1nc(NCC2CCCCC2)c2cc(-c3ccc4c(c3)OCO4)ccc2n1,·,·,·,·,·,?,CLK4 inh-1=0.0733µM;CLK4 inh-2=0.147;DYRK1A inh-2=0.186µM;CLK2 inh=0.86µM;CLK3 inh=5.3µM;DYRK1B RBC=1.07µM;CLK1 inh=0.507µM
CNC(=O)c1ccccc1Nc1cc(Nc2ccc(N3CCOCC3)cc2OC)ncc1C(F)(F)F,–,·,·,·,·,–,NNMT counter=?
CCN(Cc1cccs1)c1ncnc2ccc(-c3ccc4c(c3)OCO4)cc12,·,·,·,·,·,?,DYRK1A inh-1=0.16µM;CLK4 inh-2=0.014;DYRK1A inh-2=0.038µM;CLK2 inh=0.45µM;CLK3 inh=6.2µM;DYRK1B RBC=0.23µM;CLK1 inh=0.014µM
Cc1ccc(O)cc1Nc1ccnc(Nc2cccc(C(N)=O)c2)n1,–,·,·,·,·,–,
COc1cc2c(Nc3ccc(NC(=O)c4ccccc4)cc3)ncnc2cc1OCCCN1CCOCC1,–,·,·,·,·,–,
COc1ccc(-c2oc3c(CC=C(C)C)c(OC4O[C@H](CO)[C@@H](O)[C@H](O)[C@H]4O)cc(O)c3c(=O)c2OC2O[C@@H](C)[C@H](O)[C@@H](O)[C@H]2O)cc1 (stereo partly specified),·,·,·,·,·,–,
O=C1c2ccccc2C(=O)C1(c1ccccc1)N1CCN(c2cccc(C(F)(F)F)c2)CC1,–,–,?,–,–,–,
COc1cc2nc(N3CCN(C(=O)c4ccco4)C4CCCCC43)nc(N)c2cc1OC (stereo unspecified),–,·,·,·,·,?,NNMT counter=–
CC/C(C)=C/C(=O)OC1C(OC2(C)CCC3C(C4C(C)CCC42)C3(C)C)OC(C)C(O)C1O (stereo unspecified),–,·,·,·,·,–,
C[C@]12CC[C@@H]3c4ccc(O)c(O)c4CC[C@H]3[C@@H]1CCC2=O,?,·,·,·,·,28µM,NNMT counter=35µM
CC(O)(CC(=O)O)CC(=O)OCc1ccc(O[C@@H]2O[C@H](CO)[C@@H](O)[C@H](O)[C@H]2O)cc1 (stereo partly specified),–,·,·,·,·,?,
NCCNc1ncnc2ccc(-c3ccc4c(c3)OCO4)cc12,·,·,·,·,·,·,DYRK1A inh-1=0.184µM;CLK4 inh-2=8.44;DYRK1A inh-2=5.47µM;CLK2 inh=6.42µM;CLK3 inh=15µM;DYRK1B RBC=–;CLK1 inh=5.56µM
COc1cccc(CNC(=O)Nc2nc(-c3ccncc3)cs2)c1,–,·,·,·,·,–,
Cc1ccc(NC(=O)N2CCN(c3nc(N)nc4sc(-c5cccnc5)nc34)CC2)cc1,–,·,·,·,·,–,NNMT counter=–
COc1cccc(CNc2ccc(S(=O)(=O)Nc3cccnc3)cc2)c1O,·,·,·,·,·,–,
CC(O)c1ccc(-c2ccc3ncnc(NCCc4cnc[nH]4)c3c2)o1 (stereo unspecified),·,·,·,·,·,?,CLK4 inh-1=1.46µM
Oc1ccc(C2CNCc3sccc32)cc1O (stereo unspecified),8.91µM,·,·,·,·,·,
COc1c2c(c(C)c3c1C(=O)OC3)O[C@@]1(C)C[C@@H](OC(C)=O)[C@]34O[C@](OC)(CC[C@]3(C)[C@H]1C2)OC4(C)C,–,·,·,·,·,–,
OCCn1cc(-c2cnc3nnn(Cc4ccc5ncccc5c4)c3n2)cn1,–,·,·,·,·,–,NNMT counter=–
COc1cc(OC2CCN(C)CC2)ccc1Nc1ncc2c(n1)n(C1CCCC1)c(=O)n2C,–,·,·,·,·,–,
NS(=O)(=O)Nc1ncnc(OCCOc2ncc(Br)cn2)c1-c1ccc(Br)cc1,–,·,·,·,·,?,
Cc1occc1-c1ccc2ncnc(NCCc3cnc[nH]3)c2c1,·,·,·,·,·,?,DYRK1A inh-1=9.23µM
COc1ccc(C(=O)Nc2nc(-c3ccccc3)cs2)c(OC)c1,·,·,·,·,·,–,
CCOc1ccccc1N1CC(c2nc3ccccc3n2CCCOc2ccccc2OC)CC1=O (stereo unspecified),?,–,–,–,–,–,
CCc1cccc(NC(=O)c2c(C)oc3nc(C)nc(N4CCCC4)c23)c1,–,–,–,–,–,–,
